In PubChem BioAssay (NCATS):
Where “and” joins values, the source holds several entries; their conditions need not be identical. Equal values may be shown once. Inconclusive results are not listed. A number with no mark means an inactive call. Calls of active or inactive are those of the source. Calls follow the shape of the dose curve; as a rule, active = well fitted cell-killing curve with a large enough effect; inconclusive = small, poorly fitted or top-dose-only effect; inactive = no such curve, though single readings can be large or run the other way.

assay: qHTS of pediatric cancer cell lines to identify multiple opportunities for drug repurposing: Primary screen for LAN-5 cells (AID 1347100); conditions: LAN-5 neuroblastoma viability, CellTiter-Glo luminescence, 48 h; series mostly up to 46 µM; activity change, negative = cytotoxic: at the top concentration
Description: Drug repurposing or repositioning has been offered as a strategy for drug development in oncology programs. This approach has special potential for childhood cancers and other rare or orphan diseases, where the expected return on new drug development has been a disincentive to pharmaceuticals.
In this project we exploit the poly-pharmacology of drugs to discover new indications via phenotypic screening of a panel of 19 well-characterized cell lines derived from solid tumors seen in children and adolescents. The goal is to identify approved drugs with previously unrecognized anticancer properties that has the potential to reveal new mechanisms and biological processes involved in carcinogenesis or drug resistance. We employed a titration-based paradigm (quantitative high-throughput screening or qHTS), where all compounds were tested at multiple concentrations for their effect on cell viability. Concentration-response curves (CRCs) were derived directly from the primary screen, and both potency and efficacy values were used to identify compounds with robust bioactivity profiles. We screened the NIH Chemical Genomics Center (NCGC) Pharmaceutical Collection (NPC) and Mechanism Interrogation Plate (MIPE) small molecule collections of approved and investigational compounds against these cell lines; and measured metabolically active cells after 48 hours of compound treatment as a proxy for cell viability.
Assay Submitter: Nathalia J. Martinez, National Center for Advancing Translational Sciences, National Institutes of Health, Rockville, MD, USA; email: natalia.martinez@nih.gov
[1] Shen, M et al. Quantitative high-throughput phenotypic screening of pediatric cancer cell lines identifies multiple opportunities for drug repurposing. Oncotarget 2017 Dec 19;9(4):4758-4772. PMID 29435139.
The cells were obtained from University of North Carolina (UNC), Pediatric Preclinical Testing Program (PPT), and Coriell Institute (CI).
qHTS cell viability assay:
Cells were assayed in growth media at a density of 500-1,000 cells/well. Five microliters of cells were dispensed into 1,536-well, white, solid-bottom, TC-treated plates (Greiner Bio One) using a multidrop dispenser and incubated at 37 degrees C, 5% CO2, under a humidified atmosphere for 5 hours. Twenty-three nanoliters of compounds and controls (neutral control DMSO or positive control bortezomib at final concentration of 2.3 µM) were subsequently transferred by Kalypsys pintool. For primary screens, the MIPE collection was tested at 11-point dilutions (final concentrations range from 0.78 nM to 46 µM) and the NPC collection at 8-point dilutions (final concentrations range from 0.59 nM to 46 µM). Compounds tested in follow-up screens were assayed at 11-point dilutions. Cells were incubated for 48 hours, followed by addition of 3 µL of CellTiter-Glo (Promega). After a 15 min incubation at room temperature, samples were analyzed for luminescence intensity using a ViewLux High-throughput CCD imager equipped with clear filters.
Potency is read from the fitted curve at half-maximal effect.

Row | SMILES | Potency | activity change, negative = cytotoxic [%]
1 | C=C1C(=O)OC2C=C(C)CCC=C(C)CCC12 (stereo not given) | 23.5 µM (active) | 
2 | CC(C)C(=O)Nc1ncc(-c2cc(C(F)F)nn2-c2c(Cl)cccc2Cl)s1 | 23.5 µM (active) | 
3 | CNC(=O)c1ccc2cc(C3(O)CCn4cncc43)ccc2c1 (stereo not given) |  | -8.42
4 | COCCOC(=O)C1=C(C)NC2=C(C(=O)CC(c3ccccc3OC)C2)C1c1cccc(O)c1 (stereo not given) | 13.2 µM (active) | 
5 | O=C(NCc1ccccc1)c1csc(Nc2ccncn2)n1 | 13.2 µM (active) | 
6 | COc1ccc2c3c1OC1C[C@@H](O)C=C[C@@]31CCN(C)C2 (stereo not given in full) |  | 11.2
7 | CC(=O)CCCCn1c(=O)c2c(ncn2C)n(C)c1=O |  | 0.665
8 | NC1=N[C@@]2(c3cc(NC(=O)c4ccc(F)cn4)ccc3F)COC[C@@H]2CS1 | 0.132 µM (active) | 
9 | COC(=O)N[C@H](C(=O)N1CCC[C@@H]1c1ncc(-c2ccc(-c3ccc(-c4cnc([C@@H]5CCCN5C(=O)[C@@H](NC(=O)OC)C(C)C)[nH]4)cc3)cc2)[nH]1)C(C)C | 26.4 µM (active) | 
10 | C[N+](C)(C)CCCCCC[N+](C)(C)C |  | 18.5
11 | OC[C@@H](O)[C@H](O)[C@H](O)[C@@H](O)CO | inactive | 
12 | Cc1[nH]c(C=C2C(=O)Nc3ccc(S(=O)(=O)Cc4c(Cl)cccc4Cl)cc32)c(C)c1C(=O)N1CCC[C@H]1CN1CCCC1 | 14.8 µM (active) | 
13 | C[C@]12CC[C@@H]3c4ccc(O)cc4C[C@@H](CCCCCCCCCS(=O)CCCC(F)(F)C(F)(F)F)[C@H]3[C@H]1CC[C@H]2O (stereo not given in full) |  | -13.4
14 | Cc1cnc(C(=O)O)c[n+]1[O-] |  | 5.56
15 | NC(N)=Nc1nc(CSCC/C(N)=N/S(N)(=O)=O)cs1 |  | -9.51
16 | COCCOc1nc(-c2ccc(Cl)c(Cl)c2)n(-c2ccc(NC(=O)CCl)cc2)n1 | 18.7 µM (active) | 
17 | CN1CCN(CCOc2cc(OC3CCOCC3)c3c(Nc4c(Cl)ccc5c4OCO5)ncnc3c2)CC1 | 18.7 µM (active) | 
18 | CC1(C)S[C@H]2[C@H](NC(=O)[C@@H](N)c3ccc(O)cc3)C(=O)N2[C@@H]1C(=O)O | 3.72 µM (active) | 
19 | CCOc1ccc(Nc2nc(-c3c(C)nc4ccccn34)cs2)cc1 | 0.001 µM (active) | 
20 | Cc1ccc([C@@H]2O[C@H](CO)[C@@H](O)[C@H](O)[C@@H]2O)cc1Cc1ccc(-c2ccc(F)cc2)s1 |  | -7.53

Row | SMILES | Potency | activity change, negative = cytotoxic [%]
21 | Clc1ccc(-c2nc3sccn3c2C=NOCc2ccc(Cl)c(Cl)c2)cc1 |  | -5.54
22 | C[C@]12CCC3c4ccc(O)cc4CCC3C1CCC2=O (stereo not given in full) |  | -11.7
23 | COc1cc2nc(-c3ccc(N4CCN(C)CC4)cc3)nc(NCCN3CCOCC3)c2cc1OC | 0.0187 µM (active) | 
24 | C[C@H]1[C@H](NC(=O)C(=NOC(C)(C)C(=O)O)c2csc(N)n2)C(=O)N1S(=O)(=O)O |  | -1.23
25 | O=C(CCCCCCC(=O)Nc1ccccc1)NO | 1 nM (active) and 1.32 µM (active) | 
26 | Cc1ccn(-c2ccc(-c3ncco3)cc2)c(=O)c1-c1ccc2nc(N)ncc2c1 |  | -21.3
27 | CCN(CC)CCNC(=O)c1ccc(N)cc1 |  | 20.9
28 | O=C(Nc1cc(Cl)cc2c1[nH]c1cnccc12)c1cccnc1 |  | -11.9
29 | O=C(O)c1ccc(-c2cc3cccnc3c(-c3ccc4nonc4c3)n2)cc1 | 20.9 µM (active) | 
30 | Nc1ncnc2ccccc12 |  | -5.18
31 | CCCCC1C(=O)N(c2ccccc2)N(c2ccccc2)C1=O |  | -3.23
32 | CC(C(=O)O)c1ccc(-c2ccccc2)c(F)c1 (stereo not given) |  | -23
33 | CCN(CC)CCOC(=O)c1ccc(N)cc1 |  | 28.3
34 | CC[C@]1(O)C[C@@H]2CN(CCc3c([nH]c4ccccc34)[C@@](C(=O)OC)(c3cc4c(cc3OC)N(C)[C@H]3[C@@](O)(C(=O)OC)[C@H](OC(C)=O)[C@]5(CC)C=CCN6CC[C@]43[C@@H]65)C2)C1 | 0.133 µM (active) | 
35 | CC(C)OC(=O)CCCC=CC[C@@H]1[C@H](C=C[C@@H](O)COc2cccc(C(F)(F)F)c2)[C@H](O)C[C@@H]1O |  | 0.746
36 | N#Cc1ccc(NC(=O)Nc2ccccc2Br)c2n[nH]nc12 | 26.4 µM (active) | 
37 | Cc1nc(N)sc1-c1ccnc(Nc2ccc(N3CCOCC3)cc2)n1 | 0.332 µM (active) | 
38 | Cc1ccc(C(C)(O)c2nc3ccccc3s2)c(C)c1 (stereo not given) | 3.72 µM (active) | 
39 | O=C(O)C=Cc1ccc(O)c(O)c1 | 3.72 µM (active) | 
40 | Cc1cccc(C)c1OCC(C)N (stereo not given) |  | -18.4
